Test systems include NCI-H23 lung; NCI-H226 lung; NCI-H322M lung; HOP-62 NSCLC; NCI-H460 lung; HOP-92 NSCLC; NCI-H522 lung; A549/ATCC NSCLC; 786-0 renal; COLO 205 colon; DU-145 prostate; K-562 leukemia; MALME-3M melanoma; MDA-MB-231 breast; RXF 393 renal; SF-268 CNS; SF-295 CNS; SF-539 CNS; UACC-257 melanoma; M14 melanoma.
Common to all, as to assay: NCI-60 one-dose screen, 48 h (100 = growth as untreated, 0 = no growth, -100 = all killed)
Common to all, as to conditions: 10 µM unless noted

Structures are written as SMILES. This is part of a sample that, as a whole, favours compounds with a hit. Of some 83,000 tested, about 20% had one in any assay.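 Negative percent growth values reflect cell death: -40 means 40% of the cells present at the start died, and -100 means all died.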 Values without a mark were called inactive. Calls of active or inactive are those of the source. Rule for the calls: active = growth percent below 10; inactive = the rest.

Consider eight compounds from PubChem BioAssay (NCI).

Take `C=C(c1ccc(C(=O)O)cn1)c1cc2c(cc1C)C(C)(C)CCC2(C)C`: the growth was 80.3% with NCI-H23 lung; 81% in the experiment with NCI-H226 lung; 108% in the experiment with NCI-H322M lung; 87.3% in the experiment with HOP-62 NSCLC; 92.4% in the experiment with NCI-H460 lung; 71.5% with HOP-92 NSCLC. Also, the growth in the experiment on NCI-H522 lung was 65.4%; with A549/ATCC NSCLC, 57.3%; with 786-0 renal, 114%; in the experiment with COLO 205 colon, 109%; in the experiment with DU-145 prostate, 93.7%; with K-562 leukemia, 92.3%. Besides, the growth with MALME-3M melanoma is 76.9%; in the experiment with MDA-MB-231 breast, 93.8%; in the experiment on RXF 393 renal, 102%; in the experiment on SF-268 CNS it was 76.5%; in the experiment on SF-295 CNS, 83.2%; with SF-539 CNS, 86.3%. Further, the results for the growth with UACC-257 melanoma and in the experiment with M14 melanoma were 84% and 88.5%, respectively.

For the compound `O=C(NCc1ccc2c(c1)OCO2)NCC1CCCC(CNC(=O)NCc2ccc3c(c2)OCO3)C1` (stereo not given), the growth in the experiment with NCI-H23 lung was 99.7%; in the experiment on NCI-H226 lung, 100%; in the experiment with NCI-H322M lung, 108%; in the experiment on HOP-62 NSCLC it was 102%; in the experiment with NCI-H460 lung, 101%; in the experiment with HOP-92 NSCLC, 103%. Also, the growth in the experiment on NCI-H522 lung was 89.4%; with A549/ATCC NSCLC, 96.9%; in the experiment on 786-0 renal, 97.6%; with COLO 205 colon, 119%; in the experiment on DU-145 prostate, 108%; in the experiment with K-562 leukemia it was 95.3%. Besides, the growth with MALME-3M melanoma was 108%; in the experiment with MDA-MB-231 breast, 96.4%; in the experiment with RXF 393 renal it was 106%; in the experiment with SF-268 CNS it was 97.7%; in the experiment on SF-295 CNS it was 101%; in the experiment on SF-539 CNS, 103%. The growth in the experiment on UACC-257 melanoma was 104%; with M14 melanoma, 109%.

Regarding `COC1=CC(c2ccc[nH]2)=N/C1=C\c1[nH]c(C)c(CC(=O)OCc2ccccc2)c1C`, the growth in the experiment on NCI-H23 lung was 6.16% (active); in the experiment with NCI-H226 lung, 10.5%; in the experiment on NCI-H322M lung, 25.9%; with HOP-62 NSCLC it was 1.96% (active); in the experiment on NCI-H460 lung, 7.86% (active); in the experiment with HOP-92 NSCLC, -16.8% (active). Also, the growth in the experiment with NCI-H522 lung is -33.4% (active); with A549/ATCC NSCLC it was 5.03% (active); with 786-0 renal, -23.7% (active); in the experiment on COLO 205 colon it was -4.75% (active); in the experiment on DU-145 prostate, 20.8%; in the experiment on K-562 leukemia it was 2.58% (active). For the same compound, the growth in the experiment on MALME-3M melanoma was -67.9% (active); in the experiment on MDA-MB-231 breast, -13.6% (active); with RXF 393 renal, -26.7% (active); in the experiment with SF-268 CNS, 9.87% (active); with SF-295 CNS it was -50.1% (active); with SF-539 CNS, -4.33% (active). In addition, the growth was -25% (active) with UACC-257 melanoma and -55.9% (active) in the experiment on M14 melanoma.

For `C#CC#CC#CC#CC#CC#CC#CC#CC[C@H]1OC[C@@H](COC(=O)O[C@@H](C(=O)O[C@H]2C[C@@]3(O)[C@@H](OC(=O)c4ccccc4)[C@@H]4[C@]5(OC(C)=O)CO[C@@H]5C[C@H](O)[C@@]4(C)C(=O)[C@H](OC(C)=O)C(=C2C)C3(C)C)[C@@H](NC(=O)c2ccccc2)c2ccccc2)O1`, the growth in the experiment with NCI-H23 lung is 48%; in the experiment on NCI-H226 lung it was 56.2%; in the experiment with NCI-H322M lung, 54.6%; with HOP-62 NSCLC, 74.4%; with NCI-H460 lung it was 19.2%; in the experiment on HOP-92 NSCLC, 79.3%. Besides, the growth in the experiment on NCI-H522 lung was 71.4%; with A549/ATCC NSCLC, 52.4%; in the experiment on 786-0 renal, 83.3%; in the experiment with COLO 205 colon, 29.4%; with DU-145 prostate, 41.1%; with K-562 leukemia, 22.7%. Moreover, the growth was 62.5% in the experiment on MALME-3M melanoma; 66% with MDA-MB-231 breast; 50.7% in the experiment with RXF 393 renal; 65.9% with SF-268 CNS; 43.5% in the experiment on SF-295 CNS; 54.1% in the experiment on SF-539 CNS. Further, the growth was 64.6% in the experiment with UACC-257 melanoma and 25.3% in the experiment with M14 melanoma.

In the case of `Cc1ccc2[nH]c(=O)c3c(c2c1)OC(N)=C(C#N)C31C(=O)c2cccc3cccc1c23` (stereo not given), the growth with NCI-H23 lung is 103%; in the experiment with NCI-H226 lung it was 91.1%; in the experiment with NCI-H322M lung it was 100%; in the experiment on HOP-62 NSCLC, 98.2%; in the experiment on NCI-H460 lung, 101%; in the experiment with HOP-92 NSCLC, 104%. Also, the growth with NCI-H522 lung is 89.3%; with A549/ATCC NSCLC, 103%; with 786-0 renal it was 100%; in the experiment on COLO 205 colon, 103%; in the experiment on DU-145 prostate it was 101%; with K-562 leukemia it was 87.8%. Moreover, the growth in the experiment on MALME-3M melanoma was 99.2%; with MDA-MB-231 breast it was 87.4%; with RXF 393 renal it was 97%; with SF-268 CNS, 94.6%; with SF-295 CNS, 104%; with SF-539 CNS it was 95.9%. Besides, the figures for the growth in the experiment with UACC-257 melanoma and in the experiment with M14 melanoma were 108% and 98.2%, respectively.

As for `CN(C)c1ccc(C(=NO)c2ccc(N(C)C)cc2)cc1`, the growth in the experiment with NCI-H23 lung was 47.3%; in the experiment on NCI-H226 lung, 78.5%; in the experiment with NCI-H322M lung, 81.3%; in the experiment on HOP-62 NSCLC it was 46.2%; with NCI-H460 lung, 7.18% (active); with HOP-92 NSCLC it was 37.8%. Further, the growth in the experiment with NCI-H522 lung was -25.8% (active); in the experiment on A549/ATCC NSCLC, 31.4%; in the experiment on 786-0 renal, 57.3%; in the experiment on COLO 205 colon it was 42.8%; with DU-145 prostate, 56%; in the experiment with K-562 leukemia, 17%. Besides, the growth with MALME-3M melanoma was 29.8%; with MDA-MB-231 breast, 63.5%; with RXF 393 renal it was 33.5%; with SF-268 CNS, 50.6%; with SF-295 CNS it was 3.86% (active); in the experiment with SF-539 CNS, 33.7%. Also, the growth in the experiment with UACC-257 melanoma is 41.4%; with M14 melanoma it was 17.4%.

With `O=C(Nc1ncc(Cc2ccccc2Cl)s1)c1cccs1`, the growth with NCI-H23 lung is 80.3%; in the experiment on NCI-H226 lung it was 85.1%; in the experiment with NCI-H322M lung, 78%; in the experiment with HOP-62 NSCLC it was 66.6%; in the experiment with NCI-H460 lung, 57.7%; with HOP-92 NSCLC, 58.6%. Moreover, the growth is 51.9% with NCI-H522 lung; 54.1% in the experiment on A549/ATCC NSCLC; 86.1% in the experiment with 786-0 renal; 85.8% with COLO 205 colon; 82.6% with DU-145 prostate; 16.9% in the experiment with K-562 leukemia. In addition, the growth is 69.1% in the experiment on MALME-3M melanoma; 88.7% with MDA-MB-231 breast; 82.2% in the experiment on RXF 393 renal; 76.4% in the experiment with SF-268 CNS; 65.2% in the experiment with SF-295 CNS; 95.8% in the experiment on SF-539 CNS. In addition, the growth in the experiment on UACC-257 melanoma was 92.6%; with M14 melanoma it was 62.3%.

In the case of `CC(C)(C)C(=O)/C=C/c1ccc([N+](=O)[O-])cc1`, the growth was 85.7% in the experiment on NCI-H23 lung; 69.6% in the experiment with NCI-H226 lung; 103% in the experiment with NCI-H322M lung; 103% in the experiment with HOP-62 NSCLC; 97.9% in the experiment with NCI-H460 lung; 67.5% in the experiment with HOP-92 NSCLC. Also, the growth in the experiment on NCI-H522 lung is 40%; in the experiment with A549/ATCC NSCLC, 66.8%; in the experiment on 786-0 renal, 97.5%; with COLO 205 colon, 82.5%; with DU-145 prostate it was 80.2%; with K-562 leukemia, 13.3%. In addition, the growth in the experiment with MALME-3M melanoma is 103%; with MDA-MB-231 breast, 81.2%; with RXF 393 renal, 93.7%; in the experiment with SF-268 CNS, 90.1%; in the experiment on SF-295 CNS, 93.3%; in the experiment with SF-539 CNS, 86.9%. For the same compound, the growth in the experiment with UACC-257 melanoma was 50%; with M14 melanoma, 70.9%.
